This note sets out measurements from PubChem BioAssay (NCATS).

The nature of assay [1]: Quantitative High-Throughput drug screen in 47 multiple myeloma cell lines against the NCATS MIPE library collection: MM1S_ATCC cell viability assay (AID 1918980). Further: nearly all actives have a fitted effect of over 45% in size. The method in brief: (§1)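 500 cells/well per myeloma line exposed to pinned MIPE 4.0 compounds for 48 h at 37 °C, 5% CO2. Viability read as ATP by CellTiter-Glo luminescence, normalised to DMSO-only (100%) and media-only (0%) wells.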

Assay [2] can be described thus: Quantitative High-Throughput drug screen in 47 multiple myeloma cell lines against the NCATS MIPE library collection: MM1R_ATCC cell viability assay (AID 1918981). Further: nearly all actives have a fitted effect of over 35% in size. A digest of the protocol:
as §1

Assay [3] can be described thus: Quantitative High-Throughput drug screen in 47 multiple myeloma cell lines against the NCATS MIPE library collection: KMS28PE_JCRB cell viability assay (AID 1918983). Further: nearly all actives have a fitted effect of over 35% in size. A digest of the protocol:
as §1

Assay [4] is described as follows: Quantitative High-Throughput drug screen in 47 multiple myeloma cell lines against the NCATS MIPE library collection: OCIMY7_PLB cell viability assay (AID 1918987). Further: nearly all actives have a fitted effect of over 65% in size. To be noted: OCI-MY7 myeloma viability, CellTiter-Glo ATP, 48 h; viability (% of DMSO): at 45.8 µM (top of the series). The method in brief:
as §1
For orientation: In ATP-based viability assays light output follows the ATP content of the culture.

A short description of assay [5]: Quantitative High-Throughput drug screen in 47 multiple myeloma cell lines against the NCATS MIPE library collection: LP1_DSMZ cell viability assay (AID 1918982). Further: nearly all actives have a fitted effect of over 35% in size. A digest of the protocol: as §1
Assay [6] is described as follows: Quantitative High-Throughput drug screen in 47 multiple myeloma cell lines against the NCATS MIPE library collection: L363_DSMZ cell viability assay (AID 1918984). Further: nearly all actives have a fitted effect of over 40% in size. A digest of the protocol: as §1
A short description of assay [7]: Quantitative High-Throughput drug screen in 47 multiple myeloma cell lines against the NCATS MIPE library collection: KMS34_JCRB cell viability assay (AID 1918985). Further: nearly all actives have a fitted effect of over 40% in size. The method in brief: as §1
Assay [8] in a line: Quantitative High-Throughput drug screen in 47 multiple myeloma cell lines against the NCATS MIPE library collection: OPM1_PLB cell viability assay (AID 1918989). Further: nearly all actives have a fitted effect of over 40% in size. A digest of the protocol: as §1
The nature of assay [9]: Quantitative High-Throughput drug screen in 47 multiple myeloma cell lines against the NCATS MIPE library collection: OCIMY5_PLB cell viability assay (AID 1918988). Further: nearly all actives have a fitted effect of over 65% in size. The method in brief:
as §1

Records with an inconclusive call do not appear. Active and inactive are the calls of the source. The call rests on the fitted dose curve; in most records, active means well fitted cell-killing curve with a large enough effect; inconclusive means small, poorly fitted or top-dose-only effect, or effect the other way; inactive means no such curve, though single readings can be large or run the other way.
Potency means the concentration at half of the fitted maximal effect.

Consider `CO[C@H]1C[C@@H]2CC[C@@H](C)[C@@](O)(O2)C(=O)C(=O)N2CCCC[C@@H]2C(=O)O[C@H]([C@H](C)C[C@@H]2CC[C@H](OP(C)(C)=O)[C@H](OC)C2)CC(=O)[C@H](C)C=C(C)[C@@H](O)[C@@H](OC)C(=O)[C@H](C)C[C@H](C)C=CC=CC=C1C`, for which the Potency result in [1], in assay [2] and in assay [3] was “inactive” each time. For the same compound, the Potency in assay [4] was 14.8 µM (active).
With `CCn1cc(C(=O)O)c(=O)c2ccc(C)nc21`, the Potency result in assay [2], in [5], in [3], in assay [6], in assay [7] and in assay [8] was “inactive” each time.
`C[N+](C)(C)CC(=O)O`: the Potency result in assay [2], in [3], in assay [6], in assay [7] and in [4] was “inactive” in each case.
`COC(=O)N[C@H](C(=O)N1CCC[C@@H]1c1ncc(-c2ccc(-c3ccc(-c4cnc([C@@H]5CCCN5C(=O)[C@@H](NC(=O)OC)C(C)C)[nH]4)cc3)cc2)[nH]1)C(C)C`: the Potency is 26.4 µM (active) in assay [2], 18.7 µM (active) in [5], 29.6 µM (active) in assay [6] and 18.7 µM (active) in [4].
Consider `O=C1c2c(O)cc(O)cc2O[C@H](c2cc(O)c(O)c(O)c2)[C@H]1O`, for which the Potency in assay [2] was 23.5 µM (active); in [5], 20.9 µM (active); in assay [3], 20.9 µM (active); in assay [7] it was 11.8 µM (active); in assay [9] it was 13.2 µM (active). Also, the Potency entry in [8] is “inactive”.
On to `O=C(O)C(O)Cc1ccc(O)c(O)c1` (configuration not stated), for which the Potency in [1] is 16.6 µM (active); in [2] it was 20.9 µM (active); in [3], 23.5 µM (active); in assay [7], 18.7 µM (active); in assay [9], 23.5 µM (active). The Potency result in assay [6] was “inactive”.
On to `O=C1Nc2ccc(Cl)cc2C(C#CC2CC2)(C(F)(F)F)O1` (configuration not stated), for which the values for the Potency in assay [1], in assay [9] and in assay [8] were 20.9 µM (active), 16.6 µM (active) and 20.9 µM (active), respectively.
With `COc1cccc2c1CCCC2CCCN1CCN(C2CCCCC2)CC1` (configuration not stated), the Potency in assay [1] was 20.9 µM (active); in assay [3], 14.8 µM (active); in assay [6], 16.6 µM (active); in assay [4] it was 13.2 µM (active); in assay [9] it was 16.6 µM (active); in assay [8], 20.9 µM (active). Also, the Potency result in [7] was “inactive”.
`CC=CCC=CCCC(=O)[C@H]1O[C@@H]1C(N)=O`: the Potency is 20.9 µM (active) in assay [1]; 18.7 µM (active) in assay [2]; 18.7 µM (active) in assay [6]; 14.8 µM (active) in [4]; 14.8 µM (active) in assay [9].
For `CON=C(C(=O)N[C@@H]1C(=O)N2C(C(=O)OCOC(=O)C(C)(C)C)=C(C=Cc3scnc3C)CS[C@H]12)c1csc(N)n1`, in assay [2], the Potency was 18.7 µM (active). In addition, the Potency result in assay [5], in assay [9] and in assay [8] was “inactive” each time.
Take `CC(=O)O[C@]1(C(C)=O)CC[C@@H]2[C@@H]3C[C@H](C)C4=CC(=O)CC[C@]4(C)[C@H]3CC[C@@]21C`: the Potency in [1] is 13.2 µM (active); in assay [2], 20.9 µM (active); in assay [4], 23.5 µM (active).
For the compound `NC(=O)c1cnc(-c2ccc(C3(N)CCC3)cc2)c(-c2ccccc2)c1`, the Potency in assay [2] is 7.43 µM (active); in assay [5], 2.64 µM (active); in [3], 0.332 µM (active); in assay [4], 1.87 µM (active); in assay [9] it was 0.187 µM (active).
Take `C=CCc1ccc(O)c(-c2ccc(O)c(CC=C)c2)c1`: the Potency in [1] and in assay [9] was 18.7 µM (active) each time.
`CO[C@H]1C[C@@H]2CC[C@@H](C)[C@@](O)(O2)C(=O)C(=O)N2CCCC[C@@H]2C(=O)O[C@H]([C@H](C)C[C@@H]2CC[C@H](OC(=O)C(C)(CO)CO)[C@H](OC)C2)CC(=O)[C@H](C)C=C(C)[C@@H](O)[C@@H](OC)C(=O)[C@H](C)C[C@H](C)C=CC=CC=C1C`: the Potency entry in [1] is “inactive”. The Potency in [4] is 14.8 µM (active).
As for `Cc1nnc(C(C)C)n1C1C[C@H]2CC[C@@H](C1)N2CC[C@H](NC(=O)C1CCC(F)(F)CC1)c1ccccc1` (some centres not stated), the Potency entry in assay [2], in [5], in assay [3], in assay [6], in [9] and in [8] was “inactive” throughout.
With `Oc1ccc(C2=Cc3ccc(O)cc3OC2)cc1`, the Potency is 3.32 µM (active) in [1]; 18.7 µM (active) in assay [3]; 0.662 µM (active) in assay [7]; 1.32 µM (active) in assay [4]; 1.48 µM (active) in assay [8].
For `CC[C@@H]1C=C(C)C[C@H](C)C[C@H](OC)[C@H]2O[C@@](O)(C(=O)C(=O)N3CCCC[C@@H]3C(=O)O[C@H](C(C)=C[C@@H]3CC[C@H](Cl)[C@H](OC)C3)[C@H](C)[C@@H](O)CC1=O)[C@H](C)C[C@H]2OC`, the Potency is 14.8 µM (active) in assay [1]; 16.6 µM (active) in [3]; 10.5 µM (active) in assay [6]; 16.6 µM (active) in [7]; 10.5 µM (active) in [4]; 16.6 µM (active) in assay [9].
With `COc1cc(NC(=O)c2ccc(-c3ccc(Cl)cc3)o2)cc(OC)c1`, the figures for the Potency in assay [1] and in assay [4] were 1.05 µM (active) and 3.32 µM (active), respectively. In [2], the Potency result was “inactive”.
With `CCC(=O)NC[C@H](Cc1ccc(OCCc2nc(-c3ccccc3)oc2C)cc1)NC(C)=CC(=O)c1ccc(C(F)(F)F)cc1`, the Potency in [1] is 1.87 µM (active); in assay [5], 18.7 µM (active); in [3], 23.5 µM (active); in assay [7] it was 23.5 µM (active). Besides, the Potency result in [8] was “inactive”.
Regarding `O=C(O)c1c(Cl)c(Cl)c(Cl)c(Cl)c1-c1c2cc(I)c(=O)c(I)c-2oc2c(I)c(O)c(I)cc12`, the Potency in [1] was 6.62 µM (active); in [2] it was 13.2 µM (active); in assay [3], 14.8 µM (active); in assay [9] it was 13.2 µM (active); in [8], 9.35 µM (active).
In the case of `CO[C@H]1C(=O)[C@]2(C)[C@@H](OC)C[C@H]3OC[C@@]3(OC(C)=O)[C@H]2[C@H](OC(=O)c2ccccc2)[C@]2(O)C[C@H](OC(=O)[C@H](O)[C@@H](NC(=O)OC(C)(C)C)c3ccccc3)C(C)=C1C2(C)C`, the Potency entry in assay [2], in [5], in assay [7], in assay [4], in assay [9] and in [8] was “inactive” throughout.
Regarding `O=c1cc(-c2ccccc2)oc2cc(O)c(O)c(O)c12`, the Potency is 18.7 µM (active) in assay [1], 23.5 µM (active) in assay [2] and 11.8 µM (active) in assay [8]. For the same compound, in assay [6], the Potency entry is “inactive”.
